Test results taken from PubChem BioAssay (NCI).
This is part of a sample that, as a whole, favours compounds with a hit. Of some 83,000 tested, about 20% had one in any assay.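 Each cell line was grown in a 96-well plate and treated with one concentration of compound for 48 hours. Values below 10 were considered active.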 A number with no mark means an inactive call. Active and inactive are the calls of the source.

Each compound was assayed on NCI-H460 lung (assay: NCI-60 one-dose screen, 48 h (100 = growth as untreated, 0 = no growth, -100 = all killed)). Settings: 10 µM unless noted.
Description: Growth inhibition of the NCI-H460 human Non-Small Cell Lung tumor cell line is measured as a screen for anti-cancer activity. Cells are grown in 96 well plates and exposed to the test compound for 48 hours. Compounds are tested at a single concentration, which is 10^-5 M for most compounds. The reported endpoint is percent growth (GI% or GIPRCNT), where numbers from 0 - 100% represent growth inhibition, and numbers from -100% - 0 represent cell death. For example, a value of 40 represents 60% growth inhibition. A value of 0 means no net growth occurred over the course of the experiment. A value of -40 indicates 40% of cells at the beginning of the experiment died by the end of the experiment. A value of -100 means all cells are dead at the end of the experiment.
NCI-60 Human Tumor Cell Lines Screen was performed using the standard one-dose NCI protocol, which is described in more detail at https://dtp.cancer.gov/discovery_development/nci-60/default.htm.
Compounds with GIPRCNT values below 10 were considered active. Activity score was based on GIPRCNT using the following formula: […]
Score is 0 for GIPRCNT values of 100 or above, 50 for GIPRCNT values of 0, and 100 for GIPRCNT values of -100.
Work on `COc1ccc(Nc2nnc(-c3ccc(OC)c(OC)c3)o2)cc1` yielded a growth of 100%. In the case of `COc1ccc(OC)c(/C=N/Nc2ncnc3c2c(C)nn3C)c1`, the growth is reported as 106%. `CCN(CC)CCn1c2ccc(OC)cc2c2sc3cc(OC)ccc3c(=O)c21` was tested, and the growth was 9.41% (active). `CCOC(=O)c1c(C(=O)c2cn(C)c3ccc(Br)cc23)c(-c2cn(C)c3ccc(Br)cc23)n(NC(=O)OC(C)(C)C)c1C` was tested, and the growth was 80.5% [100 µM]. For `CCOC(=O)Cc1cnc(N/N=C(\C)c2cc3ccccc3o2)s1`, the growth was 94.4%. With `C=CC(=O)N1CCN(c2cccc(Oc3nccc(Nc4nnc(-c5ccc(Br)cc5)s4)n3)c2)CC1` the growth was 25.6%. `COc1cc2c(cc1OC)C(C)N(S(N)(=O)=O)CC2` (stereo not given) showed a growth of 111%. `CN1CCN(c2cc(Nc3cc(C4CC4)[nH]n3)nc(Nc3ccc(CC(=O)NCc4cccc(F)c4)cc3)n2)CC1` gave a growth of 13%. Compound `NC(=O)c1cccc(-n2ccc3cc(NC(=O)c4ccc(N5CCOCC5)c(C(F)(F)F)c4)ccc32)n1` has a growth of 43.8%. Work on `C1CN(SSN2CCOCC2)CCO1` yielded a growth of 10.8% [100 µM]. `COc1cc2c(cc1OCCCN1CCN(CCCOc3cc4c(cc3OC)C(=O)N3CC(F)(F)C[C@H]3C=N4)CC1)N=C[C@@H]1CC(F)(F)CN1C2=O` showed a growth of 27%. In the case of `Cc1ccc2c(n1)C(=O)C(Br)=C(CC(C)C)C2=O`, the growth is reported as 105%. Compound `O=C(Nc1ccc(OS(=O)(=O)c2ccc(F)cc2)cc1)C1CCCCCC1` has a growth of 95.5%. Work on `COc1cccc(CNc2ccc3ncnc(Nc4ccc(F)c(Cl)c4)c3c2)c1` yielded a growth of 78%. Work on `Cc1ccc(Nc2cc(N)nc(N)n2)cc1Cl` yielded a growth of 103%. With `CCOC(=O)C1=C(c2ccccc2)N=C2SC=C(c3ccc(Cl)cc3)N2C1c1ccc(Br)cc1` (stereo not given) the growth was 85%. Work on `COc1ccc(/C=C(\C#N)n2nnc3cc(F)c(F)cc32)cc1` yielded a growth of 87.8%. For `Cc1cc(=O)n(C(=O)Nc2ccccc2Cl)c2cc(O)ccc12`, the growth was 100%. In the case of `COc1c(B(O)O)cccc1-c1cc(C)c2c(ccc3[nH]ncc32)n1`, the growth is reported as 71%. With `Cc1ccc(-c2nc(N3CCCNCC3)c3oc(-c4ccccc4)nc3n2)cc1` the growth was -67.9% (active). With `CCN(CC)c1ccc(\C=N/N=C(N)/C(N)=N\N=C/c2ccc(N(CC)CC)cc2)cc1` the growth was 109%. Work on `COc1cc(-c2nc3sccn3c2-c2ccnc(NCCNS(=O)(=O)c3ccccc3)n2)ccc1F` yielded a growth of 60.4%. `Nc1nc(N)c(-c2ccc(Cl)c(Cl)c2)c(CBr)n1` gave a growth of 25.7%. For `CCC(C)N(CCNc1cc(OC)cc2cccnc12)CC(C)C` (stereo not given), the growth was 98%. `CC1=NC2=Nn3c(c4cnn(-c5ccccc5)c4n/c3=N\N)NN2C(c2ccccc2)=C1` was tested, and the growth was 88.5%. With `COC1=CC(c2ccc[nH]2)=N/C1=C\c1[nH]c(C)c(CC(=O)NCc2ccccc2)c1C` the growth was 10.9%. Work on `N#Cc1nc(-c2ccc(Cl)cc2)oc1S(=O)(=O)N1CCN(c2ccc(F)cc2)CC1` yielded a growth of 104%. For `COc1ccc(Cc2cnc(NC(=O)c3cc(C)oc3C)s2)cc1`, the growth was 16.6%. Compound `COc1cc2c(c(OC)c1OC)CCC(c1cccc(C(=O)Nc3cccc(Cl)c3)c1)O2` (stereo not given) has a growth of 85%. `COC12C=C/C(=C(/C(=O)OCc3ccncn3)C(=O)CCCCCCCCC3(OC)C=C/C(=C(/C(=O)OCc4ccncn4)C(=O)CCCCCCCC1)O3)O2` was tested, and the growth was 1.29% (active). `COc1ccc(/C=C(\C#N)n2nnc3ccc(Cl)cc32)cc1` was tested, and the growth was 83.9%. In the case of `Cc1[nH]c(C(=O)Nc2ccc(C(=O)N3CCN(c4cc5c(cc4F)c(=O)c(C(=O)O)cn5C4CC4)CC3)cc2OC(C)C)c(Cl)c1Cl`, the growth is reported as 8.48% (active). In the case of `COC(=O)c1cc(N=C2NC(=O)/C(=C/C=C/c3ccccc3)S2)ccc1O`, the growth is reported as 12.1%. `CCCC/C(CC)=N\NS(=O)(=O)c1ccc([N+](=O)[O-])cc1` was tested, and the growth was 105%. In the case of `N#CSCC1CC(O)(c2ccccc2)CC(c2ccc(F)cc2)O1` (stereo not given), the growth is reported as -28.9% (active). `Oc1c(Br)cc(Br)c2ccc(Cn3cc(-c4ccccc4C(F)(F)F)nn3)nc12` gave a growth of 101%. For `Clc1ccc2c(NC3CCC(N4CCOCC4)CC3)ccnc2c1` (stereo not given), the growth was 81.8%. `CCCCNCCCCCNc1cc(OC)cc2cccnc12` showed a growth of 106%. `Nc1ncnc2c1C(c1ccccc1)c1ccc3ccccc3c1O2` (stereo not given) showed a growth of 103%. `O=C(Nc1cccc2ccccc12)NC1CC1` was tested, and the growth was 106%.
